Experiment [1] is described as follows: qHTS assay to identify aromatase inhibitors - cell viability counter screen (AID 743084).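 Further: cells stimulated with testosterone during compound exposure; nearly all actives have a fitted effect of over 55% in size.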
The nature of experiment [2]: qHTS assay to identify small molecule that activate the aryl hydrocarbon receptor (AhR) signaling pathway - cell viability counter screen (AID 743086).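 Further: HepG2 liver cells carrying the AhR DRE luciferase reporter; series mostly up to about 70 µM; nearly all actives have a fitted effect of over 45% in size.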 An outline of the steps:
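HepG2-AhR-luc (HG2L7.5c1) cells, 4000/well, were preincubated 5 h at 37C, exposed to compound in qHTS format for 24 hr at 37C, then given CellTiter-Fluor for 30 min; viability was read as fluorescence in the reporter wells.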
For orientation: In qHTS, concentration-response curves come from the screen itself.

The target of experiment [3] is Peroxisome proliferator-activated receptor gamma (Homo sapiens) (UniProt P37231). Kind of experiment: qHTS assay to identify small molecule agonists of the peroxisome proliferator-activated receptor gamma (PPARg) signaling pathway (AID 743094; active means well fitted activation curve with a large enough effect in the signal ratio in the repeat runs, not every such curve was filed as active; the % refers to the signal ratio). The method in brief: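 Agonist activity was taken from a beta-lactamase reporter (FRET substrate, 1 h at room temperature) in HEK293H cells carrying a PPARg UAS-bla construct. Compounds in DMSO were incubated 17 h at 37C after a 5 h cell pre-incubation.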
Sequence of Peroxisome proliferator-activated receptor gamma (Homo sapiens) (P37231 whole entry, looked up): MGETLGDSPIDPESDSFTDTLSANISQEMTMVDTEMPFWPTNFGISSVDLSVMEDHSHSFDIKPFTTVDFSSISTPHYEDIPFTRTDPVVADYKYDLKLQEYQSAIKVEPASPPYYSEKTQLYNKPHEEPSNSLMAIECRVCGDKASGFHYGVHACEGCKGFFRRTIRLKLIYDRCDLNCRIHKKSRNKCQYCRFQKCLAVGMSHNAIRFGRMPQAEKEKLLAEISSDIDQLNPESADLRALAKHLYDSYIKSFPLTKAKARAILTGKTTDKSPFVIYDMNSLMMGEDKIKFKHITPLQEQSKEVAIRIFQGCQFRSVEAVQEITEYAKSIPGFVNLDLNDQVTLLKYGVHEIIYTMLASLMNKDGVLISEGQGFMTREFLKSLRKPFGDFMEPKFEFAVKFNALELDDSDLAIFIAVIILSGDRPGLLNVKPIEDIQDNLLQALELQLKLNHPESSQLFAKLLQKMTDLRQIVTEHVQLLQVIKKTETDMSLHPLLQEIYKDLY

Experiment [4] has the same target. Kind of experiment: qHTS assay to identify small molecule antagonists of the peroxisome proliferator-activated receptor gamma (PPARg) signaling pathway (AID 743191; calls by dose curve; further: series mostly up to about 63 µM; nearly all actives have a fitted effect of over 30% in size). The method in brief: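 GeneBLAzer PPARg UAS-bla HEK293H cells carrying a UAS-driven beta-lactamase reporter were plated at 3000 cells/well, preincubated 5 h at 37C, then given compound for 17 h at 37C; LiveBLAzer B/G FRET substrate was read after 1 h at room temperature.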

Experiment [5] can be described thus: qHTS assay to identify small molecule antagonists of the peroxisome proliferator-activated receptor gamma (PPARg) signaling pathway - cell viability counter screen (AID 743194). Further: nearly all actives have a fitted effect of over 55% in size. Further: potency means the concentration at half of the fitted maximal effect. The method in brief:
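PPARg-UAS-bla HEK293H cells were plated, rested 5 h at 37 C, then treated with compounds plus rosiglitazone (50 nM final) for 17 h at 37 C; viability was then read by CellTiter-Glo luminescence after 30 min at room temperature.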

The nature of experiment [6]: qHTS assay for small molecule agonists of the antioxidant response element (ARE) signaling pathway (AID 743202; active means well fitted activation curve with a large enough effect in the signal ratio in the repeat runs, not every such curve was filed as active; the % refers to the signal ratio; further: potency means the concentration at half of the fitted maximal effect). An outline of the steps:
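Following a 16 h, 37 C exposure of reporter HepG2 cells (ARE-driven beta-lactamase, 2,000 cells/well) to compounds, FRET substrate was applied for 2 h at room temperature and fluorescence intensity recorded.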

Experiment [7] in a line: qHTS assay for small molecule agonists of the antioxidant response element (ARE) signaling pathway - cell viability counter screen (AID 743203; calls by dose curve; further: nearly all actives have a fitted effect of over 55% in size; further: potency means the concentration at half of the fitted maximal effect). The method in brief:
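Viability counter screen: CellTiter-Glo luminescence, read after 30 min at room temperature, in ARE-bla HepG2 wells. Compound exposure lasted 16 h at 37C/5% CO2, following a 5 h pre-incubation of the cells after plating.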

The nature of experiment [8]: qHTS assay for small molecule activators of the heat shock response signaling pathway - cell viability counter screen (AID 743209). Further: nearly all actives have a fitted effect of over 50% in size. The method in brief: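 Cytotoxicity counter screen run in the same wells as the heat-shock bla reporter assay: HeLa HSE-bla cells, 5 h compound exposure at 37 C, viability read by CellTiter-Glo luminescence.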
Experiment [9] in a line: qHTS assay for small molecule activators of the heat shock response signaling pathway (AID 743210; active means well fitted activation curve with a large enough effect in the signal ratio in the repeat runs, with a control signal flat, not every such curve was filed as active; the % refers to the signal ratio; further: series mostly up to about 63 µM). An outline of the steps: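 Heat shock element–beta-lactamase HeLa reporter cells; qHTS with compounds for 5 h at 37 C; detection by FRET substrate fluorescence after 2.5 h at RT.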
Experiment [10] is described as follows: qHTS assay to identify small molecule agonists of the peroxisome proliferator-activated receptor delta (PPARd) signaling pathway - cell viability counter screen (AID 743211). Further: nearly all actives have a fitted effect of over 55% in size. Further: potency means the concentration at half of the fitted maximal effect. The method in brief: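 Multiplexed format: after the 2 h room-temperature LiveBLAzer B/G FRET step, CellTiter-Glo was added to the same wells. Luminescence after 30 min gave cell viability; compound exposure was 17 h at 37C.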

The target in experiment [11] is Peroxisome proliferator-activated receptor delta (Homo sapiens) (UniProt Q03181). Kind of experiment: qHTS assay to identify small molecule agonists of the peroxisome proliferator-activated receptor delta (PPARd) signaling pathway (AID 743212; calls by dose curve; further: potency means the concentration at half of the fitted maximal effect). The method in brief:
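Beta-lactamase reporter read by fluorescence (LiveBLAzer B/G FRET, 2 h, room temperature). Test agents, in DMSO, incubated at 37 C with PPARd-bla HEK293H cells.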

Experiment [12] is described as follows: qHTS assay to identify small molecule antagonists of the peroxisome proliferator-activated receptor delta (PPARd) signaling pathway - cell viability counter screen (AID 743213). Further: nearly all actives have a fitted effect of over 50% in size. An outline of the steps:
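Viability counter-screen, qHTS format: PPARd-bla HEK293H, L165041 300 nM final, 17 h compound exposure at 37 C, CellTiter-Glo luminescence after 30 min RT.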

The target of experiment [13] is Peroxisome proliferator-activated receptor delta (Homo sapiens) (UniProt Q03181). Kind of experiment: qHTS assay to identify small molecule antagonists of the peroxisome proliferator-activated receptor delta (PPARd) signaling pathway (AID 743215; active means well fitted inhibition curve with a large enough effect in the signal ratio in the repeat runs, not every such curve was filed as active; the % refers to the signal ratio;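 further: cells stimulated with agonist L165041 at 300 nM final during compound exposure; series mostly up to about 62 µM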). The method in brief:
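Agonist L165041 (300 nM final) added with compound to PPARd-bla HEK293H UAS-bla reporter cells; 17 h incubation at 37 C. Read-out: LiveBLAzer FRET substrate, 2 h at room temperature, fluorescence intensity.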

The nature of experiment [14]: qHTS assay to identify small molecule agonists of the farnesoid-X-receptor (FXR) signaling pathway - cell viability counter screen (AID 743218). Further: nearly all actives have a fitted effect of over 45% in size. Further: potency means the concentration at half of the fitted maximal effect. The method in brief:
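Viability counter screen in the same wells: CellTiter-Glo luminescence, 30 min room-temperature incubation, measured after the beta-lactamase read. Cells were GeneBLAzer FXR-UAS-bla HEK 293T, compound-treated 16 h at 37C.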

Experiment [15] in a line: qHTS assay to identify small molecule antagonists of the farnesoid-X-receptor (FXR) signaling pathway - cell viability counter screen (AID 743221; active means well fitted cell-killing curve with a large enough effect in the repeat runs, not every such curve was filed as active; further: nearly all actives have a fitted effect of over 50% in size). The method in brief:
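CellTiter-Glo, 30 min RT, luminescence; same wells as the LiveBLAzer FRET read. Cells: FXR-UAS-bla HEK 293T. Treatment: compound with chenodeoxycholic acid 50 uM final, 16 h at 37 C.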

Experiment [16] concerns the target Vitamin D3 receptor (Homo sapiens) (UniProt P11473). The experiment can be described thus: qHTS assay to identify small molecule agonists of the vitamin D receptor (VDR) signaling pathway (AID 743222; calls by dose curve). The method in brief: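 Agonist mode, beta-lactamase reporter: fluorescence from LiveBLAzer B/G FRET substrate (2 h, room temperature) read after 16 h compound treatment at 37 C of VDR-bla cells, which were pre-incubated 4 h after seeding.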

For experiment [17] the target is unchanged. The experiment can be described thus: qHTS assay to identify small molecule antagonists of the vitamin D receptor (VDR) signaling pathway (AID 743223; active means well fitted inhibition curve with a large enough effect in the signal ratio in the repeat runs, not every such curve was filed as active; the % refers to the signal ratio). An outline of the steps: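 After VDR-bla cells are plated and left 4 h at 37C, DMSO-dissolved compounds and 3 nM (final) calcitriol agonist are added. Incubation continues 16 h at 37C; FRET beta-lactamase substrate then develops 2 h at room temperature.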

For experiment [18], the target named is Aryl hydrocarbon receptor (Homo sapiens) (UniProt P35869). Kind of experiment: qHTS assay to identify small molecule that activate the aryl hydrocarbon receptor (AhR) signaling pathway (AID 743085).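 Further: HG2L7.5c1 human HepG2 liver cells with stably integrated DRE-driven firefly reporter; series mostly up to about 70 µM; nearly all actives have a fitted effect of over 15% in size.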 The method in brief: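 Reporter assay in engineered HepG2 line HG2L7.5c1, whose plasmid carries twenty dioxin responsive elements upstream of firefly luciferase. Treatment lasted 24 h at 37C; ONE-Glo luminescence gauged induction.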
Sequence of Aryl hydrocarbon receptor (Homo sapiens) (P35869 whole entry, looked up): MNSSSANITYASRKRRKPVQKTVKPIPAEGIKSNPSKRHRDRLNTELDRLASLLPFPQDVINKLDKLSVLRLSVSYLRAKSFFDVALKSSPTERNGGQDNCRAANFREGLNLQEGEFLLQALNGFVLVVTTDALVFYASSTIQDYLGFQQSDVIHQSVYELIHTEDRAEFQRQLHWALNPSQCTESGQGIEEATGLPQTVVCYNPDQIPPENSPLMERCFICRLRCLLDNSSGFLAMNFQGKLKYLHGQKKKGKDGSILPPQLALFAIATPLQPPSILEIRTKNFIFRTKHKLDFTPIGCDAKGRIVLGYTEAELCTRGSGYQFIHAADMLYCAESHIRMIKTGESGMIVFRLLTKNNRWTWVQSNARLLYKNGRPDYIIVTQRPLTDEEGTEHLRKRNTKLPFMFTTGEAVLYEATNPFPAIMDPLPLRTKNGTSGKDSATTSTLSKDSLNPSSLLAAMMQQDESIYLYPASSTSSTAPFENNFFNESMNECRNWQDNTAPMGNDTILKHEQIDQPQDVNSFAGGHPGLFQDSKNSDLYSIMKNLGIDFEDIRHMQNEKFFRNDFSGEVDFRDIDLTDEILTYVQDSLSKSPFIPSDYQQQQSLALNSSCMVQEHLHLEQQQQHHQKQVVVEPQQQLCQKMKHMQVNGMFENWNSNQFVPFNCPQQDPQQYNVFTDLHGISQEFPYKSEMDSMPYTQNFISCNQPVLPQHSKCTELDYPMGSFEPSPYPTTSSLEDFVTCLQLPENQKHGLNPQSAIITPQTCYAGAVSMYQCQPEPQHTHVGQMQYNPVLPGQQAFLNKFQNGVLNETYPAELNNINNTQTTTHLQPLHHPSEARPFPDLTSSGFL

Inconclusive results are not listed. Active and inactive are the calls of the source. Unless noted, the call rests on the fitted dose curve; in most records, active means well fitted curve in the direction sought with a large enough effect in the repeat runs; inconclusive means weak or mixed curves; inactive means no such curve, though single readings can be large; an effect the other way counts as inactive or inconclusive.

Sequence of Peroxisome proliferator-activated receptor delta (Homo sapiens) (Q03181 whole entry, looked up): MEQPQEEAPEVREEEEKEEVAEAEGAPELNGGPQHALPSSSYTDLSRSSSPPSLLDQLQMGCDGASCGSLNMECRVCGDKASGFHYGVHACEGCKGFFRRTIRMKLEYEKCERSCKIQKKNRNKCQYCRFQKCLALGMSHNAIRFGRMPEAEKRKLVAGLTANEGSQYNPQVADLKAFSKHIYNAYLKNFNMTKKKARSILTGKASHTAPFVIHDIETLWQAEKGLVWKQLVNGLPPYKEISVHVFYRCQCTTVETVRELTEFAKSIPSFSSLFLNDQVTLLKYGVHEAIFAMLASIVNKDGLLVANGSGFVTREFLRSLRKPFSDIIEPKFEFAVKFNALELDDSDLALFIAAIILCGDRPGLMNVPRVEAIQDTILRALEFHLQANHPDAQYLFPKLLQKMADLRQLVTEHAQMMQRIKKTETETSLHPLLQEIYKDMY
Sequence of Vitamin D3 receptor (Homo sapiens) (P11473 whole entry, looked up): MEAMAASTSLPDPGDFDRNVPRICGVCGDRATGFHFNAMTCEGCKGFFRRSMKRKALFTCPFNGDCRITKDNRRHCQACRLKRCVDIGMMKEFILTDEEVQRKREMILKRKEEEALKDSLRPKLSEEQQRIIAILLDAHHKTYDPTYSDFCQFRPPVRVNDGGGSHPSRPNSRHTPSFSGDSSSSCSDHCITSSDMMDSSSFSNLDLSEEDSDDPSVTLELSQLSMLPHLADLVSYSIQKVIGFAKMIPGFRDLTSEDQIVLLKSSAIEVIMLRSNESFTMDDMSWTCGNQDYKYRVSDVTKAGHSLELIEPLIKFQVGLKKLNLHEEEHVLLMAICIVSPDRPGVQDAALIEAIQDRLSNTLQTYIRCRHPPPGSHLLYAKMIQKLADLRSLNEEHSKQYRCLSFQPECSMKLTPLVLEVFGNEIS

Take `CCn1cc(C(=O)O)c(=O)c2cc(F)c(N3CCNCC3)cc21`: the Potency entry in experiment [1], in [2], in experiment [3], in [4], in experiment [5] and in experiment [6] was “inactive” in each case. Besides, the Potency result in experiment [7], in experiment [8], in [9], in [10], in experiment [11] and in experiment [12] was “inactive” throughout. The Potency result in experiment [13], in experiment [14] and in [15] was “inactive” each time.

As to `C=C(C)C(=O)OCCCCCCCCCCCCC`, the Potency entry in [1], in experiment [2], in experiment [3], in [4], in experiment [5] and in [6] was “inactive” in each case. For the same compound, the Potency entry in [7], in experiment [8], in [9], in experiment [10], in experiment [11] and in experiment [13] was “inactive” each time. Also, the Potency result in experiment [14] and in experiment [15] was “inactive” throughout.

With `O=C(/C=C/c1ccccc1)OCCc1ccccc1`, the Potency result in experiment [1], in experiment [2], in experiment [3], in [4], in [5] and in experiment [7] was “inactive” throughout. Further, the Potency entry in [8], in experiment [9], in experiment [10], in [12] and in experiment [15] was “inactive” throughout.

Turning to `CN1C(=O)OC(C)(C)C1=O`, the Potency result in [1], in experiment [2], in experiment [3], in experiment [5], in [6] and in experiment [7] was “inactive” throughout. Besides, the Potency entry in experiment [8], in [9], in experiment [10], in [11], in experiment [12] and in [13] was “inactive” each time. For the same compound, the Potency entry in experiment [14] and in experiment [15] was “inactive” throughout.

For `Cc1[nH]cnc1CN1CCc2c(c3ccccc3n2C)C1=O`, the Potency result in experiment [1], in experiment [2], in [3], in experiment [5], in experiment [6] and in experiment [7] was “inactive” in each case. Besides, the Potency entry in experiment [8], in [9], in experiment [10], in experiment [12], in experiment [14] and in [15] was “inactive” each time. The Potency entry in [16] and in experiment [17] was “inactive” each time.

For the compound `CN1C[C@H](C(=O)N[C@]2(C)O[C@@]3(O)[C@@H]4CCCN4C(=O)[C@H](Cc4ccccc4)N3C2=O)C[C@@H]2c3cccc4[nH]cc(c34)C[C@H]21`, the Potency entry in experiment [1], in [18] and in experiment [9] was “inactive” each time. Further, the Potency in experiment [5] was 29.8 µM (active); in [7], 29.8 µM (active); in experiment [10], 23.7 µM (active); in [14], 26.6 µM (active).

Turning to `C=C1CCC2CC1C2(C)C` (stereo unspecified), the Potency entry in experiment [1], in [2], in [3], in experiment [5], in experiment [6] and in [7] was “inactive” in each case. Moreover, the Potency result in experiment [8], in experiment [9], in [10], in experiment [11], in [14] and in experiment [15] was “inactive” in each case. Also, the Potency result in experiment [16] and in [17] was “inactive” throughout.

Regarding `Cc1cscn1`, the Potency result in experiment [1], in experiment [2], in experiment [3], in [5], in experiment [6] and in experiment [7] was “inactive” throughout. The Potency result in experiment [8], in experiment [9], in experiment [10], in [11], in experiment [12] and in experiment [13] was “inactive” throughout. For the same compound, the Potency entry in [14], in [15] and in [17] was “inactive” each time.

`NC1[C@H]2CN(c3nc4c(cc3F)c(=O)c(C(=O)O)cn4-c3ccc(F)cc3F)C[C@@H]12` (stereo partly specified): the Potency result in experiment [1], in experiment [18], in experiment [5], in experiment [7], in [8] and in experiment [9] was “inactive” in each case. Further, the Potency entry in [10], in experiment [12], in [14] and in experiment [15] was “inactive” in each case. Further, the Potency in experiment [6] is 8.41 µM (active); in experiment [11], 29.8 µM (active).

(Values after PubChem BioAssay (Tox21).)
